In the supplement of paper PMC3334620:
The full ranking holds about 33,000 sequences; the median of “E-score (-0.5 to 0.5)” is about -0.01, and the highest 2% start at about 0.26. This excerpt belongs to a sample that is enriched for the highest values.

These sequences were tested against Ste12 (UniProt P13574) (assay: PBM E-score (8-mer binding enrichment) (E-score (-0.5 to 0.5)); higher = stronger / more preferred TF binding). Settings: protein concentration: 200 nM; construct: GST-DNA-binding domain.
Sequence of UniProt P13574 (P13574 whole entry, the tested form may be a part): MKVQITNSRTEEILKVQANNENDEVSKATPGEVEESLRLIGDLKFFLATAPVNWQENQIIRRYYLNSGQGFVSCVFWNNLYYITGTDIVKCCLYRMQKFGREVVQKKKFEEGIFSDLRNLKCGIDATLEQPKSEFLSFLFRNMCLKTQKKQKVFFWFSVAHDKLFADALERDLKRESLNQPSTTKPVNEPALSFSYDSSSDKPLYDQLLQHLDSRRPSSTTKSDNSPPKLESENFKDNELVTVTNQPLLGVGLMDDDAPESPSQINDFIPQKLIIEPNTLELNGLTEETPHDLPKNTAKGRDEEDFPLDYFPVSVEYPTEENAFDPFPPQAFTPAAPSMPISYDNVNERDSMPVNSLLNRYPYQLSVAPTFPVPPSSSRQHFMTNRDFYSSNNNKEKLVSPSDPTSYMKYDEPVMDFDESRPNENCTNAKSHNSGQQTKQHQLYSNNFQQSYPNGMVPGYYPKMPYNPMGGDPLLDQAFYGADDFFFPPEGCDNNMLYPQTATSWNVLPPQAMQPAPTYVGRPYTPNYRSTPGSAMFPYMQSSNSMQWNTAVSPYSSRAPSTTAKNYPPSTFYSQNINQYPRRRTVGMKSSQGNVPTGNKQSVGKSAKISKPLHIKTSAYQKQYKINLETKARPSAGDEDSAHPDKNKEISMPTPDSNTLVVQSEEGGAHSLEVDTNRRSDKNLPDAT
Procedure, shortened: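 GST-tagged yeast TFs (full-length or DNA-binding domain) were made by PURExpress in vitro transcription/translation and applied at about 100-200 nM to universal all-10-mer Agilent arrays. The arrays were made double-stranded by primer extension, on fresh or once-stripped slides. Bound protein was detected with fluorescent anti-GST, and scans were normalised with masliner. Each ungapped eight-base word, pooled with its reverse complement, received an E-score (modified Wilcoxon-Mann-Whitney statistic) from the Universal PBM Analysis Suite.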

Row | Sequence | PBM E-score
1 | AAATAATA | 0.257
2 | CATGGTTC | 0.19
3 | CTGTAGTA | 0.186
4 | GTATCGTA | 0.0508
5 | CGTTTTGA | 0.275
6 | CTGTAACC | 0.183
7 | ACAATTAA | 0.292
8 | ATTTTACG | 0.243
9 | ACTGCAAT | 0.109
10 | ATGGAAAA | 0.186
11 | CCCCACCC | 0.361
12 | AATGTTTA | 0.174
13 | AATATCAC | 0.107
14 | GCGGGGGA | -0.143
15 | ATAGCAAA | 0.0867
16 | ATCATTAA | 0.298
17 | AGGCTCGG | -0.112
18 | GCCCCGCA | -0.112
19 | CACTATGG | -0.0915
20 | AAAATGCA | 0.00439
21 | GGGTGAAA | 0.315
22 | AAGACATG | -0.137
23 | CCCTGACA | -0.0188
24 | AGGCTTCG | -0.158

Row | Sequence | PBM E-score
25 | AGGGGAGG | 0.348
26 | CCGAAACC | 0.142
27 | ATTGTGTA | 0.274
28 | AAAGCGCC | -0.0182
29 | CAGTGTGC | -0.187
30 | TAAGCTCA | -0.18
31 | CATTCATA | 0.296
32 | CCCACATC | -0.0169
33 | CAAAAACG | 0.177
34 | CTGTGGTA | -0.0102
35 | CAAAAAAG | 0.159
36 | AACCTAAA | 0.324
37 | CAAACCTC | -0.105
38 | TAGTTTGA | 0.0916
39 | GGGGCTAC | -0.0752
40 | CAATCTCC | -0.00169
41 | CAAAAGAA | 0.156
42 | ATTTCACG | 0.122
43 | ATATTGCA | 0.104
44 | CCGAAAAG | 0.235
45 | ATTGTTTA | 0.0651
46 | AGAGTTCA | -0.222
47 | GAACATAA | 0.148
48 | GGATACTA | 0.0524

Row | Sequence | PBM E-score
49 | ATTTCAAA | 0.272
50 | CGCAAACA | 0.053
51 | CAAACATA | 0.23
52 | CGGGCGGA | -0.012
53 | ATTGAAGA | 0.00866
54 | ACGTGAAC | -0.226
55 | ATTAATCA | 0.145
56 | AATGAAGC | -0.0558
57 | AGAAACAA | 0.26
58 | ATCAAAAT | 0.192
59 | ATACTCGG | -0.0182
60 | GATCAACA | -0.0858
61 | ACGTGAAA | 0.323
62 | ATGATTGC | 0.146
63 | AAGGATAA | -0.00803
64 | GTATAAAA | 0.241
65 | GAGCGATC | -0.105
66 | CTCAATCC | 0.0296
67 | GAAAAAAA | 0.369
68 | TTGCAAAA | 0.242
69 | AGTTAAAT | 0.163
70 | ACTTGAAT | 0.0108
71 | ACCACCCC | 0.0858
72 | CATAAAAG | 0.0283

Row | Sequence | PBM E-score
73 | CGGTAAAA | 0.198
74 | CAAGAAAA | 0.24
75 | CCATTGCA | 0.0632
76 | AGTGTTTA | 0.174
77 | AATATGAA | 0.269
78 | AAAAACAA | 0.251
79 | ACCCACCC | 0.314
80 | CAATACAA | 0.294
81 | CGTGGTAA | -0.0665
82 | ATGGATTC | 0.186
83 | TATCTTCA | 0.15
84 | ACAAAACG | 0.35
85 | AGTTACAA | 0.157
86 | CCGCCCCC | -0.00614
87 | CCTTTCCC | -0.0368
88 | CCGTTACA | 0.318
89 | ACAGCCGT | -0.0628
90 | AAACGAAA | 0.248
91 | ATTGAGAA | 0.277
92 | GCAATAAC | 0.0195
93 | GGTTACTA | 0.0972
94 | GGTAACAC | 0.0298
95 | AATACGCA | 0.0688
